Reference: PubChem BioAssay (Tox21)
Several values for one entry are separate records, joined by “and”; a condition that tells them apart may be missing. Equal entries are not always repeated. Records with an inconclusive call do not appear. Entries that show only a call come without a potency. Some structures have more than one record in an assay (separate samples or runs), and their calls can disagree. Activity calls are given as the source filed them. Unless noted, the call rests on the fitted dose curve; in most records, active means well fitted curve in the direction sought with a large enough effect in the repeat runs; inconclusive means weak or mixed curves; inactive means no such curve, though single readings can be large; an effect the other way counts as inactive or inconclusive.

What was measured:
[1] = target: Thyrotropin receptor (Homo sapiens) (UniProt P16473); test: qHTS assay to identify small molecule agonists of the thyroid stimulating hormone receptor (TSHR) signaling pathway (AID 1224843; calls by dose curve; further: nearly all actives have a fitted effect of over 45% in size)
Chain of Thyrotropin receptor (Homo sapiens) (P16473 whole entry, looked up): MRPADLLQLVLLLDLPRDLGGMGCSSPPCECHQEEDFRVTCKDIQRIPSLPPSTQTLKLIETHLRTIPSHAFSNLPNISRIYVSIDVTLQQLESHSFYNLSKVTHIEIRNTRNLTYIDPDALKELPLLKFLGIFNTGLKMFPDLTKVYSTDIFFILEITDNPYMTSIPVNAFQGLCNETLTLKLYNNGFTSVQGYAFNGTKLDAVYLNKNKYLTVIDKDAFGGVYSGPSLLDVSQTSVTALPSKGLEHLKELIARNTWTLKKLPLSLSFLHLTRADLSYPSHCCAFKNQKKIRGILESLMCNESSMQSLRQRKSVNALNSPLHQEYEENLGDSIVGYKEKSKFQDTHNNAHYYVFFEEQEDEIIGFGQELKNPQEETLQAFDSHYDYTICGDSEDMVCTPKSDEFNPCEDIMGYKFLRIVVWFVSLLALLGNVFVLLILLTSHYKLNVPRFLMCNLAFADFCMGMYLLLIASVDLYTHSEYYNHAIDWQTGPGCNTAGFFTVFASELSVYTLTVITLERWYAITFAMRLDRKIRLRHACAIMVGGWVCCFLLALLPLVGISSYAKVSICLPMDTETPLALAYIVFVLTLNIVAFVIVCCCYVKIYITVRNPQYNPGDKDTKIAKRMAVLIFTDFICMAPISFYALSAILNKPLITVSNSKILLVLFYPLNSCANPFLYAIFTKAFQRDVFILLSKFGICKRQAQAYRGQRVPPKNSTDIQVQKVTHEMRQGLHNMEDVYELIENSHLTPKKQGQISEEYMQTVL
Method in brief: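 TSHR-expressing HEK293 cells (800 per well) were exposed to compounds for 30 min at room temperature. cAMP was then detected by HTRF competition with cAMP-d2 and anti-cAMP cryptate, read after 1 h at room temperature. Fifteen concentrations, triplicate.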

[2] = qHTS assay to identify small molecule agonists of the hypoxia (HIF-1) signaling pathway - cell viability counter screen (AID 1224844; calls by dose curve; further: nearly all actives have a fitted effect of over 50% in size; further: potency means the concentration at half of the fitted maximal effect)
Method in brief: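 ME-180 HRE-bla cells, 2,000/well, 0.5% dialyzed FBS; 5 hr settle, 17 hr compound at 37C/5% CO2; CCF4-AM reporter read first, then CellTiter-Glo luminescence after 30 min RT.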

[3] = qHTS assay to identify small molecule agonists of the hypoxia (HIF-1) signaling pathway (AID 1224846; active means well fitted activation curve with a large enough effect in the signal ratio in the repeat runs, not every such curve was filed as active; the % refers to the signal ratio)
Method in brief: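 Cell line: CellSensor HRE-bla ME-180; 2,000 cells/well; 0.5% dialyzed FBS; 5 h preincubation; DMSO compound pin transfer; 17 h, 37C, 5% CO2; CCF4-AM added; bla FRET signal scored for activation.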

[4] = qHTS assay to identify small molecule agonists of H2AX - cell viability counter screen (AID 1224847; calls by dose curve; further: nearly all actives have a fitted effect of over 30% in size; further: potency means the concentration at half of the fitted maximal effect)
Method in brief: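 Viability of CHO-K1 (wild type) cells after 3 hr compound exposure was measured by CellTiter-Glo luminescence.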

[5] = qHTS assay to identify small molecule antagonists of the estrogen related receptor (ERR) signaling pathway from Tox21 library (AID 1224848); further: nearly all actives have a fitted effect of over 50% in size; further: potency means the concentration at half of the fitted maximal effect
Method in brief: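 Cells: ERR line, 2,000/well; 6 h preincubation 37 C/5% CO2. Cpd in DMSO via pin tool; 18 h, 37 C. ONE-Glo, 30 min RT, luminescence.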

[6] = qHTS assay to identify small molecule agonists of the estrogen related receptor (ERR) signaling pathway from Tox21 library (AID 1224849; calls by dose curve; further: nearly all actives have a fitted effect of over 15% in size); settings: ERR reporter cell line, ONE-Glo luciferase, 18 h
Method in brief: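 ERR cells, 6 h pre-incubation 37 C/5% CO2; cpd in DMSO pinned; 18 h 37 C; ONE-Glo added, 30 min RT; luminescence read. Agonist mode, qHTS.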

[7] = qHTS RealTime-Glo MT Cell Viability Assay in HepG2 cells - 24 hour (AID 1224867); further: nearly all actives have a fitted effect of over 50% in size
Method in brief: (§1)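 HepG2 suspension premixed with RealTime-Glo reagents is plated at 600 cells per well and left 5 h at 37 C/5% CO2. Compounds in DMSO then go in, and bioluminescence reflecting viable cell number is recorded over 40 h.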

[8] = qHTS RealTime-Glo MT Cell Viability Assay in HEK293 cells - 32 hour (AID 1224868); further: nearly all actives have a fitted effect of over 50% in size; further: potency means the concentration at half of the fitted maximal effect
Method in brief: (§2)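 Reads taken at 0, 8, 16, 24, 32 and 40 h from the same wells. HEK293 cells (600/well) carried RealTime-Glo reagents from seeding, with compound added after a 5 h settle at 37 C.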

[9] = A CellTox Green Cytotoxicity Assay to monitor cytotoxicity in HEK293 cells - 0 hour (AID 1224869); further: nearly all actives have a fitted effect of over 50% in size; further: potency means the concentration at half of the fitted maximal effect
Method in brief: (§3)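 Nonlytic real-time cytotoxicity: HEK293 + CellTox Green reagent plated, 5 h preincubation, pintool compound addition (23 nL in DMSO), 37 C for 40 h, fluorescence measured at successive time points.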

[10] = qHTS RealTime-Glo MT Cell Viability Assay in HepG2 cells - 40 hour (AID 1224870); further: nearly all actives have a fitted effect of over 50% in size; further: potency means the concentration at half of the fitted maximal effect
Method in brief: (§4)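 HepG2 cells mixed with RealTime-Glo MT reagents (NanoLuc plus cell-permeant prosubstrate) were seeded at 600 cells/well, incubated 5 h at 37 C/5% CO2, then pinned with compounds in DMSO; nonlytic luminescence tracked viability during 40 h treatment.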

[11] = A CellTox Green Cytotoxicity Assay to monitor cytotoxicity in HEK293 cells - 40 hour (AID 1224871); further: nearly all actives have a fitted effect of over 45% in size; further: potency means the concentration at half of the fitted maximal effect
Method in brief: as §3

[12] = qHTS RealTime-Glo MT Cell Viability Assay in HEK293 cells - 16 hour (AID 1224872)
Method in brief: as §2

[13] = qHTS RealTime-Glo MT Cell Viability Assay in HepG2 cells - 8 hour (AID 1224873); further: nearly all actives have a fitted effect of over 55% in size
Method in brief: as §4

[14] = qHTS RealTime-Glo MT Cell Viability Assay in HEK293 cells - 40 hour (AID 1224874); settings: RealTime-Glo luminescence; max response: stronger effect = lower value; further: nearly all actives have a fitted effect of over 50% in size; further: potency means the concentration at half of the fitted maximal effect
Method in brief: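 Cells were seeded together with NanoLuc luciferase and a prosubstrate that viable cells reduce to a luciferase substrate. After a 5 h incubation at 37 C/5% CO2, compounds were added and luminescence was measured repeatedly during 40 h of treatment.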

[15] = A CellTox Green Cytotoxicity Assay to monitor cytotoxicity in HEK293 cells - 24 hour (AID 1224875); further: nearly all actives have a fitted effect of over 45% in size; further: potency means the concentration at half of the fitted maximal effect
Method in brief: as §3

[16] = A CellTox Green Cytotoxicity Assay to monitor cytotoxicity in HepG2 cells - 16 hour (AID 1224876); further: nearly all actives have a fitted effect of over 45% in size; further: potency means the concentration at half of the fitted maximal effect
Method in brief: (§5)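 Read-out is fluorescence of a cyanine dye excluded from live cells that stains DNA of dead HepG2 cells, with signal proportional to cytotoxicity. Plates were read at 0, 8, 16, 24, 32 and 40 h after compound addition.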

[17] = qHTS RealTime-Glo MT Cell Viability Assay in HepG2 cells - 32 hour (AID 1224877); further: nearly all actives have a fitted effect of over 55% in size
Method in brief: as §1

[18] = A CellTox Green Cytotoxicity Assay to monitor cytotoxicity in HepG2 cells - 24 hour (AID 1224878); further: nearly all actives have a fitted effect of over 45% in size; further: potency means the concentration at half of the fitted maximal effect
Method in brief: as §5

[19] = A CellTox Green Cytotoxicity Assay to monitor cytotoxicity in HepG2 cells - 40 hour (AID 1224879); further: nearly all actives have a fitted effect of over 40% in size; further: potency means the concentration at half of the fitted maximal effect
Method in brief: as §5

[20] = qHTS assay to identify small molecule agonists of H2AX (AID 1224845; active means well fitted activation curve with a large enough effect in the signal ratio in the repeat runs, not every such curve was filed as active; the % refers to the signal ratio)
Method in brief: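 Wild-type CHO-K1 cells plated overnight, then exposed 3 hr at 37C to compounds at 15 concentrations (0.76% DMSO). Lysed, then HTRF anti-pH2AX(S139)-cryptate/anti-H2AX-d2 detection after 24 hr at room temperature; emissions 665 and 620 nm.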

NCc1cccnc1
Potency [1]: inactive
Potency [2]: inactive
outcome [3]: inactive
Potency [4]: inactive
Potency [5]: inactive
activity change, positive = activation ([6]; at 42.5 µM (top of the series)): 0.61% (inactive)
activity change, positive = activation ([6]; at 92.4 µM (top of the series)): 4.26% (inactive)
Potency [7]: inactive
Potency [8]: inactive
Potency [9]: inactive
Potency [10]: inactive
Potency [11]: inactive
Potency [12]: inactive
Potency [13]: inactive
max response [14]: 0.404% (inactive) and -2.08% (inactive)
Potency [15]: inactive
Potency [16]: inactive
Potency [17]: inactive
Potency [18]: inactive
Potency [19]: inactive

C=CC(=O)OCCO
Potency [1]: inactive
Potency [2]: inactive
outcome [3]: inactive
Potency [4]: inactive
Potency [7]: inactive
Potency [8]: inactive
Potency [9]: inactive
Potency [11]: inactive
Potency [12]: inactive
Potency [13]: inactive
max response [14]: 4.73% (inactive) and 14.7% (inactive)
Potency [15]: inactive
Potency [16]: inactive
Potency [17]: inactive
Potency [18]: inactive
Potency [19]: inactive

COc1ccc(C(CN(C)C)C2(O)CCCCC2)cc1 (centres undefined)
Potency [1]: inactive
Potency [2]: inactive
outcome [3]: inactive
Potency [4]: inactive
Potency [7]: inactive
Potency [8]: inactive
Potency [9]: inactive
Potency [10]: inactive
Potency [11]: inactive
Potency [12]: inactive
Potency [13]: inactive
max response [14]: -15.6% (inactive) and -9.44% (inactive)
Potency [15]: inactive
Potency [16]: inactive
Potency [17]: inactive
Potency [18]: inactive
Potency [19]: inactive

CC(C)(OOC(C)(C)c1ccccc1)c1ccccc1
Potency [1]: inactive
Potency [2]: inactive
outcome [3]: inactive
Potency [4]: 99.3 µM (active)
Potency [5]: inactive
activity change, positive = activation ([6]; at 92.4 µM (top of the series)): 7.35% (inactive) and 4.9% (inactive)
Potency [7]: inactive
Potency [8]: inactive
Potency [9]: inactive
Potency [10]: inactive
Potency [11]: 24.2 µM (active) and 49 µM (active)
Potency [12]: inactive
Potency [13]: inactive
max response [14]: -13.8% (inactive) and -15.4% (inactive)
Potency [15]: 48.3 µM (active) and 49 µM (active)
Potency [17]: inactive
Potency [18]: inactive
Potency [19]: inactive

COP(=O)(OC)OC
Potency [1]: inactive
Potency [2]: inactive
outcome [3]: inactive
Potency [4]: inactive
Potency [5]: inactive
activity change, positive = activation ([6]; at 92.4 µM (top of the series)): -30.8% (inactive) and 3.29% (inactive)
Potency [7]: inactive
Potency [8]: inactive
Potency [9]: inactive
Potency [11]: inactive
Potency [12]: inactive
Potency [13]: inactive
max response [14]: 4.65% (inactive)
Potency [15]: inactive
Potency [17]: inactive
Potency [18]: inactive
Potency [19]: 19.7 µM (active) and inactive

O=[N+]([O-])c1ccc(O)c([N+](=O)[O-])c1
Potency [1]: inactive
Potency [2]: inactive
Potency [20]: inactive
outcome [3]: inactive
Potency [5]: 21.8 µM (active) and 21.7 µM (active)
activity change, positive = activation ([6]; at 92.4 µM (top of the series)): -36.7% (inactive) and -43.4% (inactive)
Potency [7]: inactive
Potency [8]: inactive
Potency [9]: inactive
Potency [11]: inactive
Potency [12]: inactive
Potency [13]: inactive
max response [14]: -16% (inactive)
Potency [16]: inactive
Potency [17]: inactive
Potency [18]: inactive
Potency [19]: inactive

O=C(Nc1ccc(Br)cc1)c1cc(Br)cc(Br)c1O
Potency [1]: inactive
Potency [2]: 38.8 µM (active) and 24.5 µM (active)
Potency [20]: inactive
Potency [4]: 28.3 µM (active) and 35.7 µM (active) and 39.1 µM (active)
Potency [5]: 12.2 µM (active)
activity change, positive = activation ([6]; at 42.5 µM (top of the series)): -35.9% (inactive)
activity change, positive = activation ([6]; at 92.4 µM (top of the series)): -31.1% (inactive) and -48% (inactive)
Potency [7]: inactive
Potency [8]: 21.8 µM (active) and 21.9 µM (active)
Potency [9]: inactive and 38.9 µM (active)
Potency [10]: 43.5 µM (active)
Potency [11]: 38.9 µM (active) and inactive
Potency [12]: inactive
Potency [13]: inactive
Potency [14]: 17.3 µM (active) and 19.5 µM (active)
Potency [16]: inactive and 43.6 µM (active)
Potency [18]: 38.9 µM (active)
Potency [19]: 19.4 µM (active) and 24.5 µM (active) and 23.9 µM (active)

Nc1ccncc1
Potency [1]: inactive
Potency [2]: inactive
Potency [20]: inactive
Potency [4]: inactive
Potency [7]: inactive
Potency [8]: inactive
Potency [9]: inactive
Potency [10]: inactive
Potency [11]: inactive
Potency [12]: inactive
Potency [13]: inactive
max response [14]: 2.45% (inactive) and 3.84% (inactive)
Potency [15]: inactive
Potency [16]: inactive
Potency [17]: inactive
Potency [18]: inactive
Potency [19]: inactive

COP(=S)(OC)Oc1ccc([N+](=O)[O-])cc1
Potency [1]: inactive
Potency [2]: inactive
outcome [3]: inactive
Potency [4]: inactive
Potency [7]: inactive
Potency [8]: inactive
Potency [9]: inactive
Potency [11]: inactive
Potency [12]: inactive
Potency [13]: inactive
max response [14]: -19% (inactive) and -8.77% (inactive)
Potency [15]: inactive
Potency [16]: inactive
Potency [17]: inactive
Potency [18]: inactive
Potency [19]: inactive

c1ccc(-c2cccc(-c3ccccc3)c2)cc1
Potency [1]: inactive
Potency [2]: inactive
Potency [20]: inactive
outcome [3]: inactive
Potency [4]: inactive
Potency [7]: inactive
Potency [8]: inactive
Potency [9]: inactive
Potency [11]: inactive
Potency [12]: inactive
Potency [13]: inactive
max response [14]: -23.8% (inactive)
Potency [15]: inactive
Potency [17]: inactive
Potency [18]: inactive
Potency [19]: inactive

CCN(N=O)C(N)=O
Potency [1]: inactive
Potency [2]: inactive
outcome [3]: inactive
Potency [4]: inactive
Potency [7]: inactive
Potency [8]: inactive
Potency [9]: inactive
Potency [11]: inactive
Potency [12]: inactive
Potency [13]: inactive
max response [14]: 4.37% (inactive) and -1.44% (inactive)
Potency [15]: inactive
Potency [16]: inactive
Potency [17]: inactive
Potency [18]: inactive
Potency [19]: inactive

O=P(O)(O)CCCl
Potency [1]: inactive
Potency [2]: inactive
outcome [3]: inactive
Potency [4]: inactive
Potency [7]: inactive
Potency [8]: inactive
Potency [9]: inactive
Potency [10]: inactive
Potency [11]: inactive
Potency [12]: inactive
Potency [13]: inactive
max response [14]: -0.529% (inactive) and 21.1% (inactive)
Potency [15]: inactive
Potency [17]: inactive
Potency [18]: inactive
Potency [19]: inactive
